Dicer inh: blocks human Dicer maturation of pre-miR-21; cat-ELCCA pre-miR-21 Dicer processing, chemiluminescence; hits give high values; hit rate 6% among 47,000; z-score at 25 µM; in the data active = z-score above about 3, passing the limit was not always enough;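 note: higher signal means more uncleaved substrate so more Dicer inhibition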
Each line names hits and unclear results; the compound was inactive in the other large screens. Only a selection was taken, and hits are over-represented in it overall.

O=S(=O)(CCS(=O)(=O)c1cccs1)c1ccccc1	none
O=C(/C=C(/CC(=O)c1ccc([N+](=O)[O-])cc1)c1ccccc1)c1ccccc1	none
O=C1CC(c2ccccc2)CC2=C1C(c1cc3c(cc1Br)OCO3)Nc1ccccc1N2 (stereo not drawn)	none
CSc1nc(C=Nc2ccccc2)c(O)n1Cc1ccccc1Cl	Dicer inh 5.12
O=C(Cn1cnc([N+](=O)[O-])n1)NCc1cccnc1	none
c1ccc(C2Oc3ccccc3C3CC(c4cccnc4)=NN32)cc1 (stereo not drawn)	none
Cc1ccc(S(=O)(=O)N2CCN(Cc3ccc4c(c3)OCO4)CC2)cc1	Dicer inh 7.4
COc1ccccc1OCC(O)Cn1c[n+](C)c2cc(C)c(C)cc21 (stereo not drawn)	none
O=C(O)C1CC(=O)N(c2ccc(Oc3ccccc3)cc2)C1 (stereo not drawn)	none
COC(=O)c1nn(-c2ccc(F)cc2)ccc1=O	none
CCOc1ccc(C2Nc3ccccc3-c3cc(C)nn32)cc1 (stereo not drawn)	Dicer inh 3.24
CCN1C(=O)C2(/C(=C(/O)c3ccc4c(c3)CC(C)O4)C(=O)C(=O)N2CCN(C)C)c2ccccc21 (stereo not drawn)	none
CC1=C(C)CC2C(=O)N(c3ccc(N(C)C)cc3)C(=O)C2C1 (stereo not drawn)	none
O=C(CSc1nc2ccccc2nc1N1CCCC1)NCc1ccco1	none
CC(=O)c1nnn(-c2cccc(Cl)c2Cl)c1C	none
COC(=O)c1ccc(S(=O)(=O)Nc2ccc(N3CCOCC3)cc2)n1C	Dicer inh 3.6
COc1ccc(NC(=O)CSCC(=O)O)cc1OC	none
O=C1CC(c2ccsc2)c2c(n[nH]c2-c2ccccc2)N1 (stereo not drawn)	none
O=S(=O)(c1ccc2ccccc2c1)N1CCN(Cc2cc(Br)ccc2O)CC1	Dicer inh 4.1
O=C1NC(c2ccccc2Cl)Nc2sc3c(c21)CCN(Cc1ccccc1)C3 (stereo not drawn)	none
Cn1c(CNc2nc3ccccc3n2CCN2CCOCC2)nc2ccccc21	none
CC(=O)C1=NN(c2ccccc2)/C(=C2\C(=O)N(c3ccccc3)N=C2C)S1	none
N#Cc1c(N)n(Cc2ccccc2)c(=O)c2cccnc12	none
Cc1cccc(NC(=O)c2cccs2)c1C(=O)O	none
O=C1c2ccccc2C(=O)N1CNc1ccc(Oc2ccc(Cl)cc2)cc1	none
CCOC(=O)N1CCN(C2CC(=O)N(c3ccc(OC)cc3)C2=O)CC1 (stereo not drawn)	none
Cc1ccc2c(c1)N(C)/C(=C/c1ccc3ccccc3[n+]1C)S2	none
COc1ccc(-c2cc(-c3ccc(OC)cc3)nc(NS(=O)(=O)c3ccc(NC(C)=O)cc3)n2)cc1	none
O=C(NC1CCCC1)C1c2ccccc2Oc2ccccc21	Dicer inh 4.3
NC(N)=NC(N)=Nc1ccccc1	none
CNC(=S)NNC(=O)c1sc(SC)c2c1CCCC2O (stereo not drawn)	none
N#Cc1cnc(Sc2nc3ccccc3s2)nc1N	none
CC1=NN(c2cccc(C(=O)O)c2)C(=O)C1	none
CCn1c(/C=C/c2cccc(Br)c2)nc2ccccc2c1=O	none
O=S(=O)(c1ccc(-c2nc(-c3ccc(Cl)cc3)cs2)cc1)N1CCOCC1	none
O=C(O)c1c(-c2ccccc2)nnc2ccccc12	none
N#C/C(=C\c1c(Cl)cccc1Cl)C(N)=O	none
CSc1nc2ccc([N+](=O)[O-])cc2s1	none
CC(O)CNc1nc2c([nH]1)c(=O)n(C)c(=O)n2C (stereo not drawn)	none
CC(=N\Nc1c(Cl)cc(Cl)cc1Cl)/C(=N\O)C(=O)Nc1ccccc1	Dicer inh 3
COC(=O)c1ccc(CN2C(=O)C(=O)c3ccccc32)cc1	none
COC(=O)C1=C(C)NC2=C(C(=O)CC(c3ccc(OC)c(OC)c3)C2)C1c1ccc(SC)cc1 (stereo not drawn)	none
O=C1/C(=C/c2ccc(Cl)cc2)CC/C1=C\c1ccc(Cl)cc1	none
CSc1sc(C(=O)Nc2cccc(C(F)(F)F)c2)cc1C#N	none
O=C1C2ON(c3ccccc3)C(c3ccc(F)cc3)C2C(=O)N1Cc1ccccc1 (stereo not drawn)	none
N#CCC(=O)NNC(=S)Nc1ccc(Cl)c(Cl)c1	none
NNC(=S)Nc1cccc(Cl)c1Cl	Dicer inh 4.3
O=C(Nc1nccs1)c1cc2ccccc2o1	none
COC(=O)C(C)N(C#N)c1nc(C)cc(C)n1 (stereo not drawn)	Dicer inh 5.96
O=C(CSc1nncn1-c1ccc(OCc2ccccc2)cc1)Nc1cc(Cl)cc(Cl)c1	none
Cc1ccccc1-c1nc(NC(=O)CSc2nnc3ccccn23)ns1	Dicer inh 3.5
Cn1c(=O)c2c(nc(Br)n2Cc2ccc(Cl)cc2)n(C)c1=O	Dicer inh 4.2
COc1ccc(N2C(=O)C3C(C2=O)N2CCCN2C3c2ccccc2)cc1 (stereo not drawn)	none
Cc1ccc(/C(O)=C2\C(=O)C(=O)N(CCCN3CCOCC3)C2c2ccc(F)cc2)cc1 (stereo not drawn)	none
CCOC(=O)c1cnc2n(c1=O)CCS2	Dicer inh 3.22
CCn1nc(C)c(Br)c1C(=O)NNC(=O)c1ncc(C(F)(F)F)cc1Cl	none
Cc1nn2cc(C#N)c(-c3ccccc3)nc2c1-c1ccccc1	none
COc1cccc(NC(=O)Nc2ccc(Oc3c(Cl)cccc3Cl)nc2)c1	none
COc1ccc(C2C(C(=O)OC3CCCC3)=C(C)NC3=C2C(=O)CC(C)(C)C3)cc1O (stereo not drawn)	none
Cn1c(=O)c2c3oc(-c4ccccc4)nc3c(=O)n(-c3ccccc3)c2n(C)c1=O	none
CC(c1ccccc1)n1c(SCC(=O)c2ccc(F)cc2)n[nH]c1=O (stereo not drawn)	none
CCOC(=O)C(NC(=O)CC)(Nc1ccc(C)c(C)c1)C(F)(F)F (stereo not drawn)	none
CN(C)/C=C(\C#N)c1nc(-c2ccc(Cl)cc2)cs1	none
Cc1cc(=O)[nH]c(SCc2ccccc2Cl)n1	none
O=C1c2cccc3cc([N+](=O)[O-])cc(c23)C(=O)N1Cc1ccncc1	Dicer inh 3.5
O=C(CCc1ccc(O)cc1)c1c(O)cc(O)cc1O	Dicer inh 3.59
CC1(C)CC(=O)C2=C(C1)Nc1ccc3ccccc3c1C2c1ccc2c(c1)OCO2 (stereo not drawn)	none
O=C(COc1ccccc1Br)Nc1ccc2c(c1)OCO2	none
CCOC(=O)NC(=O)c1cn(Cc2cccs2)c(=O)n(C)c1=O	none
CN(C)c1nc2ccc(O)cc2s1	none
CC1=CC2CC1C1C(=O)N(c3ccc(OC(F)(F)F)cc3)C(=O)C21 (stereo not drawn)	none
CN=C(C)/C(C(=O)OC)=C(/O)c1cc(C(F)(F)F)cc(C(F)(F)F)c1	none
COc1ccc(C(=O)N2CCSC2=S)cc1OC	Dicer inh 3.5
CN1CCN(C(c2ccccc2)c2ccccc2)CC1	none
CC(=O)Nc1nc(C)c(CCC(C)C)c(=O)[nH]1	none
CCOC(=O)c1c(C)n(-c2ccccc2)c2ccc(O)cc12	none
CCOC(=O)c1ccc(-n2c(C)c3c(OC)cccc(=O)c3c2C)cc1	Dicer inh 3.8
CC1(C)CC(=O)C2=C(C1)Nc1cc3c(cc1C2c1ccc(Cl)cc1)OCO3 (stereo not drawn)	none
CCc1cc(-c2[nH]ncc2-c2ccc(OC)cc2)c(O)cc1O	none
O=S(=O)(N/N=C/c1ccsc1)c1ccc(Cl)s1	none
CCOc1ccc(-n2nc3ccc(N)cc3n2)cc1	none
COc1ccc(/C=N/NC(=O)CC#N)cc1OC	none
CC(C)(C)OC(=O)NCCNC(=S)NCc1ccccc1	none
Nc1ccc(Oc2ccc3nc(-c4ccc(N)cc4)[nH]c3c2)cc1	none
CSc1scc(Cl)c1S(=O)(=O)C(C)C	Dicer inh 13.7
O=c1sc2ccccc2c(NCc2ccccc2)c1[N+](=O)[O-]	Dicer inh 4.4
